Data on 22 molecules can be found in PMC5540273 (PLoS ONE, 2017).

What all share (conditions): concentration: 1 μM, replicates: in singlicate; n = 1
The test system of assay [1] is MAPKAPK5.
Assay [2] deals with MARK1.
Assay [3] concerns MARK2.
The test system of assay [4] is MARK3.
Assay [5] concerns MARK4.
Assay [6] concerns MAST1.
In assay [7] the test system is T1, MEK1.
T1 construct: gene MAP2K1

The test system of assay [8] is T2, MEK2.
T2 construct: gene MAP2K2

Assay [9] has as its system T3, MEK3.
T3 construct: gene MAP2K3

The test system of assay [10] is T4, MEK4.
T4 construct: gene MAP2K4
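Further: KINOMEscan kinase panel screen.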

For `Cn1cc(-c2cnc(N)c3c(-c4ccc5c(c4)CCN5C(=O)Cc4ccccc4)csc23)cn1` [GSK2593074], the “%Inh” value is reported as 0% in assay [1]; 0% in assay [2]; 5% in assay [3]; 0% in [4]; 9% in [5]; 25% in assay [6]. In addition, the “%Inh” value came out at 36% in assay [7], 23% in assay [8], 23% in [9] and 56% in assay [10].

Regarding `CCn1c(-c2nonc2N)nc2c(-c3ccccc3)ncc(OCCCN)c21.O=C(O)C(F)(F)F.O=C(O)C(F)(F)F` [GSK260205], the “%Inh” value in assay [1] came to 0%; in [2], 0%; in [3] it was 0%; in assay [4], 0%; in assay [5], 0%; in assay [6] it was 28%. In addition, the “%Inh” value was determined as 0% in [7], 0% in assay [8], 0% in assay [9] and 13% in assay [10].

In the case of `Cc1ccc(NC(=O)c2cccc(N3CCCCC3)c2)cc1-c1ccc(C(=O)NCC2CC2)cc1` [GSK1917008], the “%Inh” value in assay [1] is 0%; in [2] it was 0%; in [3], 0%; in assay [4], 20%; in [5], 10%; in assay [6] it was 0%. Besides, the “%Inh” value in assay [7] came out at 0%; in assay [8] it was 0%; in assay [9], 0%; in assay [10] it was 8%.

For the molecule `Cc1nn2c(=O)cc(N3CCO[C@H](C)C3)nc2n1Cc1cccc(Cl)c1Cl` [GSK2373693], the “%Inh” value in assay [1], in [2], in assay [3], in assay [4], in assay [5] and in assay [6] was 0% throughout. In addition, the “%Inh” value came out at 0% in assay [7], 0% in assay [8], 10% in [9] and 27% in [10].

Take `Cc1ccc(O)cc1Nc1ccnc2cc(-c3ccc(CN4CCCCC4)o3)ccc12` [GW557777]: the “%Inh” value worked out at 0% in [1]; 8% in assay [2]; 8% in [3]; 0% in [4]; 0% in [5]; 0% in [6]. The “%Inh” value in assay [7] worked out at 17%; in assay [8], 30%; in [9], 2%; in assay [10], 0%.

For the molecule `Cc1ccc(C)c(NC(=O)Nc2ccc(C)c(-c3ccc(C(=O)Nc4ccncc4)cc3)c2)c1` [GSK1398473], the “%Inh” value in assay [1] is reported as 0%; in [2], 0%; in [3], 0%; in [4], 0%; in assay [5], 3%; in assay [6], 0%. Further, the “%Inh” value in assay [7] came out at 0%; in [8] it was 0%; in assay [9] it was 0%; in [10], 26%.

For `Cc1cccc(Nc2nc(N[C@H]3CCCC[C@H]3N)ncc2C(N)=O)c1.Cl` [GSK986310], the “%Inh” value in assay [1] was found to be 0%; in assay [2] it was 5%; in assay [3], 37%; in assay [4] it was 0%; in assay [5], 13%; in assay [6] it was 0%. Further, the “%Inh” value in assay [7] stood at 8%; in assay [8], 19%; in [9] it was 88%; in [10] it was 69%.

As for `CN(c1ccc(NC(=O)N2CCN(CCCN3CCOCC3)CC2)cc1)c1ccnc(Nc2ccc(CS(C)(=O)=O)cc2)n1.Cl` [GW830899], the “%Inh” value was found to be 0% in assay [1]; 0% in [2]; 1% in assay [3]; 1% in assay [4]; 30% in assay [5]; 0% in assay [6]. For the same molecule, the “%Inh” value in assay [7] is recorded as 0%; in assay [8] it was 23%; in assay [9], 0%; in [10] it was 0%.

Regarding `Cn1cc(-c2ccc3c(c2)CCN3C(=O)Cc2cc(F)cc(F)c2F)c2c(N)ncnc21` [GSK2634140], the “%Inh” value in assay [1], in [2], in assay [3], in assay [4], in assay [5] and in assay [6] was 0% throughout. For the same molecule, the “%Inh” value in assay [7] amounted to 0%; in assay [8] it was 0%; in assay [9], 0%; in assay [10], 37%.

On to `CCNc1nccc(-c2c(-c3ccc(F)cc3)ncn2C2CCN(C)CC2)n1`, for which the “%Inh” value is reported as 0% in assay [1]; 0% in [2]; 0% in assay [3]; 0% in [4]; 0% in [5]; 46% in [6]. The “%Inh” value came to 4% in assay [7], 15% in assay [8], 0% in [9] and 0% in assay [10].

`Cc1ccccc1CC(=O)N1CCc2cc(-c3cn(C)c4ncnc(N)c34)ccc21` [GSK2603346]: the “%Inh” value in [1], in assay [2], in [3], in [4], in assay [5] and in [6] was 0% each time. Besides, the “%Inh” value in assay [7] is reported as 0%; in assay [8], 0%; in [9], 1%; in assay [10] it was 27%.

`O=C(Nc1n[nH]c2nc(-c3ccccc3O)ccc12)C1CC1` [SB-711880]: the “%Inh” value came to 0% in assay [1]; 0% in assay [2]; 43% in [3]; 0% in assay [4]; 0% in [5]; 31% in [6]. Also, the “%Inh” value in assay [7] was determined as 5%; in assay [8] it was 25%; in assay [9], 40%; in [10], 34%.

Take `CC(C)(C)c1ccc(C(=O)Nc2cn3cc(-n4ccnc4)ccc3n2)cc1`: the “%Inh” value in assay [1] is 0%; in assay [2], 0%; in assay [3], 3%; in assay [4] it was 0%; in assay [5], 0%; in assay [6], 38%. Further, the “%Inh” value was found to be 5% in assay [7], 6% in assay [8], 0% in assay [9] and 38% in assay [10].

Consider `Cl.Cl.NCC(NC(=O)c1cc(-c2cccnc2)c(-c2ccnc3[nH]ccc23)s1)c1ccccc1` (stereo not shown) [GSK1323434], for which the “%Inh” value in assay [1] was 0%; in [2] it was 0%; in assay [3], 40%; in assay [4], 0%; in assay [5], 8%; in assay [6], 0%. The “%Inh” value is 0% in [7], 0% in assay [8], 39% in assay [9] and 25% in assay [10].

`Cc1ccc(Nc2ccnc(Nc3ccc(C)c(F)c3)n2)cc1O.Cl` [GW582868]: the “%Inh” value was 0% in assay [1]; 0% in [2]; 0% in assay [3]; 0% in [4]; 0% in assay [5]; 28% in assay [6]. Moreover, the “%Inh” value is 0% in [7], 0% in [8], 13% in assay [9] and 28% in assay [10].

On to `Cc1ccc(NC(=O)c2ccnc(N3CCCCC3)c2)cc1-c1ccc(C(=O)NCC2CC2)cc1` [GW775610], for which the “%Inh” value is listed as 5% in [1]; 0% in assay [2]; 14% in assay [3]; 0% in assay [4]; 2% in assay [5]; 37% in assay [6]. Also, the “%Inh” value in assay [7] is 4%; in assay [8] it was 0%; in [9], 45%; in [10], 0%.

As to `CN(c1ccc2c(c1)nc(NCc1ccccc1)n2C)c1ccnc(Nc2ccc(CS(C)(=O)=O)cc2)n1.Cl` [GW811603], the “%Inh” value in assay [1] is 0%; in assay [2], 30%; in [3] it was 0%; in [4], 0%; in assay [5] it was 5%; in assay [6], 31%. Further, the “%Inh” value amounted to 0% in assay [7], 0% in [8], 51% in [9] and 34% in assay [10].

Turning to `CC(C)c1nc(-c2cccc(NS(=O)(=O)c3c(F)cccc3F)c2)c(-c2ccnc(Nc3ccc(N4CCOCC4)nc3)n2)s1.Cl` [GSK1723980], the “%Inh” value is 0% in assay [1]; 0% in assay [2]; 0% in assay [3]; 0% in assay [4]; 40% in assay [5]; 0% in assay [6]. Besides, the “%Inh” value was 5% in assay [7], 35% in assay [8], 15% in [9] and 98.6% in assay [10].

Consider `O=C(Nc1c(F)cccc1F)c1cc(C(=O)c2ccccc2F)c[nH]1` [GSK1326180], for which the “%Inh” value in assay [1] amounted to 0%; in [2], 0%; in assay [3] it was 0%; in assay [4], 3%; in assay [5], 9%; in assay [6] it was 0%. Besides, the “%Inh” value came out at 0% in assay [7], 0% in assay [8], 0% in [9] and 10% in [10].

Consider `COc1cc(Nc2nccc(N3CCC(NC(=O)Nc4ccc5c(c4)OCO5)C3)n2)cc(OC)c1OC` (stereo not shown) [GSK1379766], for which the “%Inh” value in assay [1] was 0%; in assay [2] it was 4%; in assay [3] it was 0%; in [4] it was 0%; in assay [5], 1%; in [6], 0%. The “%Inh” value in assay [7] is listed as 0%; in assay [8] it was 0%; in assay [9], 2%; in [10] it was 8%.

For `CNc1nccc(-c2ccc3c(N)n[nH]c3c2)n1` [GSK2206003], the “%Inh” value in [1] came to 0%; in assay [2], 0%; in assay [3], 25%; in [4], 0%; in assay [5] it was 0%; in assay [6], 0%. Moreover, the “%Inh” value in assay [7] is given as 0%; in assay [8], 5%; in assay [9] it was 34%; in assay [10], 22%.

In the case of `CCOc1nccc(-c2c(-c3ccc(F)cc3)ncn2C2CCNCC2)n1` [SB-249175], the “%Inh” value is on record as 39% in assay [1]; 3% in assay [2]; 29% in [3]; 0% in [4]; 0% in [5]; 0% in assay [6]. Also, the “%Inh” value is 28% in [7], 31% in assay [8], 43% in assay [9] and 21% in assay [10].
